The source of these data is PubChem BioAssay (EPA / NIEHS).

Calls of active or inactive are those of the source. The calls were made as follows: active = hit-call score of the fitted dose curve at least 0.9, where 1 is the maximum; inactive = score below 0.9.

Read-out in the first experiment: catalase (CAT), CAT (gene 847)
Kind of experiment: LTEA_HepaRG_CAT: Life Technologies and Expression Analysis (LTEA) Assay for catalase (CAT) using HepaRG (AID 2283452).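 As to AC50: TaqMan qRT-PCR signal normalized to ACTB GAPDH and POLR2A housekeeping genes.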 The following applies: mRNA level, 48 h; actives raise or lower the signal. In a few lines:
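HepaRG cells in serum-free induction medium, 0.5% DMSO vehicle, exposed 48 h in duplicate over 8 half-log concentrations from 100 uM. CAT mRNA measured by qRT-PCR, normalized to ACTB, GAPDH, POLR2A; bidirectional fit versus DMSO.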
In general, AC50 refers to the concentration at which the activity in the assay is half-maximal. For `CO/N=C(/C1=NOCCO1)c1ccccc1Oc1ncnc(Oc2ccccc2Cl)c1F`, the AC50 was 19.7 µM (active).

Turning to `CCCCOCN(C(=O)CCl)c1c(CC)cccc1CC`, the outcome was inactive.

With `CS(=O)(=O)c1ccc(C(=O)C2C(=O)CCCC2=O)c([N+](=O)[O-])c1`, the outcome was inactive.

For the compound `O=c1n(Cl)c(=O)n(Cl)c(=O)n1Cl`, the outcome was inactive.

Take `CCOP(=O)(OCC)Oc1nc(Cl)c(Cl)cc1Cl`: the AC50 was 91.1 µM (active).

Regarding `Cc1cnc(C2=NC(C)(C(C)C)C(=O)N2)c(C(=O)O)c1` (stereo not given), the outcome was inactive.

`O=C(O)c1c(Cl)ccc2cc(Cl)cnc12`: the compound was classed as inactive.

Regarding `Cc1cc(C)nc(Nc2ccccc2)n1`, the call was inactive.

With `Nc1c(Cl)c(Cl)nc(C(=O)O)c1Cl`, the call was inactive.

In the case of `OC(c1ccc(Cl)cc1)(c1ccc(Cl)cc1)C(Cl)(Cl)Cl`, the AC50 is 71.2 µM (active).

For `CCCCC(O)(Cn1cncn1)c1ccc(Cl)cc1Cl` (stereo not given), the AC50 is 73 µM (active).

For `Nc1c(Cl)c(F)nc(OCC(=O)O)c1Cl`, the call was inactive.

Regarding `CC1(C)C(C(=O)OC(C#N)c2cccc(Oc3ccccc3)c2)C1(C)C` (stereo not given), the outcome was inactive.

Turning to `CCOc1cc(C(C)(C)C)ccc1C1COC(c2c(F)cccc2F)=N1` (stereo not given), the outcome was inactive.

Consider `N#Cc1c[nH]cc1-c1cccc2c1OC(F)(F)O2`, for which the AC50 is 74.9 µM (active).

On to `CCNC(=O)NC(=O)C(C#N)=NOC`, for which the call was inactive.

Regarding `COP(=O)(OC)O/C(C)=C/C(=O)N(C)C`, the call was inactive.

Consider `CCOc1nc(F)cc2nc(S(=O)(=O)Nc3c(Cl)cccc3Cl)nn12`, for which the outcome was inactive.

Regarding `CNC(=O)N(C)c1nnc(C(C)(C)C)s1`, the outcome was inactive.

Turning to `CC(C)N1C(=O)c2ccccc2NS1(=O)=O`, the compound was called inactive.

`Cc1ccc(N=CN(C)C=Nc2ccc(C)cc2C)c(C)c1`: the compound was called inactive.

Regarding `CS(=O)(=O)c1cc(C(F)(F)F)ccc1C(=O)c1cnoc1C1CC1`, the compound was called inactive.

`C=C(C)CN(CC)c1c([N+](=O)[O-])cc(C(F)(F)F)cc1[N+](=O)[O-]`: the compound was called inactive.

Consider `COc1ccc(-c2ccccc2)cc1NNC(=O)OC(C)C`, for which the outcome was inactive.

As to `CN=C=S`, the compound was called inactive.

Consider `O=P(O)(O)CCCl`, for which the compound was classed as inactive.

Regarding `C=CCOC(=O)C(C)(C)OC(=O)c1cc(-n2c(=O)cc(C(F)(F)F)n(C)c2=O)ccc1Cl`, the compound was called inactive.

Consider `CC(C)C1(C)N=C(c2ncccc2C(=O)O)NC1=O` (stereo not given), for which the compound was classed as inactive.

As to `CC(C)=CC1C(C(=O)OCc2coc(Cc3ccccc3)c2)C1(C)C` (stereo not given), the compound was classed as inactive.

Turning to `COCC(C)N(C(=O)CCl)c1c(C)csc1C` (stereo not given), the result was inactive.

For `Cn1c(-c2ccccc2)cc(-c2ccccc2)[n+]1C`, the AC50 is 21.9 µM (active).

With `CSC(=O)c1c(C(F)F)nc(C(F)(F)F)c(C(=O)SC)c1CC(C)C`, the compound was classed as inactive.

Regarding `Clc1cccc(C(Cl)(Cl)Cl)n1`, the compound was called inactive.

As to `COc1cc(OC)nc(NC(=O)NS(=O)(=O)c2ncccc2OCC(F)(F)F)n1`, the outcome was inactive.

With `COC(=O)NS(=O)(=O)c1ccc(N)cc1`, the outcome was inactive.

For the compound `COC(=O)c1c(C(F)F)nc(C(F)(F)F)c(C2=NCCS2)c1CC(C)C`, the call was inactive.

Read-out in another experiment: flavin-containing dimethylaniline monooxygenases 3 (FMO3), FMO3 (gene 2328)
Kind of experiment: LTEA_HepaRG_FMO3: Life Technologies and Expression Analysis (LTEA) Assay for flavin-containing dimethylaniline monooxygenases 3 (FMO3) using HepaRG (AID 2283453).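 As to AC50: differentiated human HepaRG liver cells in serum-free induction medium; FMO3 transcript by TaqMan qRT-PCR normalized to ACTB GAPDH and POLR2A.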 The note with it: mRNA level, 48 h; actives raise or lower the signal. The gist of the method: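 HepaRG, 48 h exposure, 8-pt half-log series from 100 uM, 0.5% DMSO vehicle, duplicates; FMO3 transcript by Fluidigm TaqMan qRT-PCR, housekeeping-normalized; gain/loss fit vs DMSO.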
Take `CS(=O)(=O)c1ccc(C(=O)C2C(=O)CCCC2=O)c([N+](=O)[O-])c1`: the compound was classed as inactive.

In the case of `O=c1n(Cl)c(=O)n(Cl)c(=O)n1Cl`, the compound was called inactive.

Turning to `CCOP(=O)(OCC)Oc1nc(Cl)c(Cl)cc1Cl`, the AC50 was 79.3 µM (active).

For the compound `Cc1cnc(C2=NC(C)(C(C)C)C(=O)N2)c(C(=O)O)c1` (stereo not given), the result was inactive.

Turning to `O=C(O)c1c(Cl)ccc2cc(Cl)cnc12`, the compound was called inactive.

With `Cc1cc(C)nc(Nc2ccccc2)n1`, the compound was called inactive.

For `CCCCC(O)(Cn1cncn1)c1ccc(Cl)cc1Cl` (stereo not given), the AC50 is 75.9 µM (active).

Turning to `Nc1c(Cl)c(F)nc(OCC(=O)O)c1Cl`, the compound was called inactive.

Turning to `CCOc1cc(C(C)(C)C)ccc1C1COC(c2c(F)cccc2F)=N1` (stereo not given), the outcome was inactive.

In the case of `CCNC(=O)NC(=O)C(C#N)=NOC`, the call was inactive.

Regarding `COP(=O)(OC)O/C(C)=C/C(=O)N(C)C`, the call was inactive.

Consider `Cc1ccc(N=CN(C)C=Nc2ccc(C)cc2C)c(C)c1`, for which the outcome was inactive.

As to `CS(=O)(=O)c1cc(C(F)(F)F)ccc1C(=O)c1cnoc1C1CC1`, the compound was called inactive.

Consider `C=C(C)CN(CC)c1c([N+](=O)[O-])cc(C(F)(F)F)cc1[N+](=O)[O-]`, for which the call was inactive.

Take `COc1ccc(-c2ccccc2)cc1NNC(=O)OC(C)C`: the call was inactive.

Turning to `O=P(O)(O)CCCl`, the call was inactive.

For the compound `C=CCOC(=O)C(C)(C)OC(=O)c1cc(-n2c(=O)cc(C(F)(F)F)n(C)c2=O)ccc1Cl`, the compound was classed as inactive.

With `CC(C)=CC1C(C(=O)OCc2coc(Cc3ccccc3)c2)C1(C)C` (stereo not given), the outcome was inactive.

Read-out in the next experiment: Cytochrome P450 (CYP1A1), CYP1A1 (gene 1543)
Kind of experiment: LTEA_HepaRG_CYP1A1: Life Technologies and Expression Analysis (LTEA) Assay for Cytochrome P450 (CYP1A1) using HepaRG (AID 2283454). The following applies: mRNA level, 48 h; actives raise or lower the signal. The gist of the method: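 HepaRG, 48 h post-plating switched to serum-free induction medium; 8-pt conc-response (top 100 uM, half-log, 0.5% DMSO), duplicates, 48 h. Lysis in RLT, TaqMan qRT-PCR for CYP1A1; gain or loss vs DMSO.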
As to `CO/N=C(/C1=NOCCO1)c1ccccc1Oc1ncnc(Oc2ccccc2Cl)c1F`, the AC50 was 33 µM (active).

On to `CCCCOCN(C(=O)CCl)c1c(CC)cccc1CC`, for which the AC50 is 74 µM (active).

`CS(=O)(=O)c1ccc(C(=O)C2C(=O)CCCC2=O)c([N+](=O)[O-])c1`: the AC50 was 19.1 µM (active).

As to `O=c1n(Cl)c(=O)n(Cl)c(=O)n1Cl`, the AC50 is 60.2 µM (active).

For `CCOP(=O)(OCC)Oc1nc(Cl)c(Cl)cc1Cl`, the AC50 was 73.5 µM (active).

Consider `Cc1cnc(C2=NC(C)(C(C)C)C(=O)N2)c(C(=O)O)c1` (stereo not given), for which the AC50 is 71.2 µM (active).

As for `O=C(O)c1c(Cl)ccc2cc(Cl)cnc12`, the outcome was inactive.

As to `Cc1cc(C)nc(Nc2ccccc2)n1`, the AC50 is 1.2 µM (active).

For the compound `Nc1c(Cl)c(Cl)nc(C(=O)O)c1Cl`, the AC50 was 50 µM (active).

Consider `OC(c1ccc(Cl)cc1)(c1ccc(Cl)cc1)C(Cl)(Cl)Cl`, for which the AC50 was 11.9 µM (active).

`CCCCC(O)(Cn1cncn1)c1ccc(Cl)cc1Cl` (stereo not given): the AC50 is 12.9 µM (active).

Take `Nc1c(Cl)c(F)nc(OCC(=O)O)c1Cl`: the result was inactive.

Regarding `CC1(C)C(C(=O)OC(C#N)c2cccc(Oc3ccccc3)c2)C1(C)C` (stereo not given), the AC50 was 50 µM (active).

On to `CCOc1cc(C(C)(C)C)ccc1C1COC(c2c(F)cccc2F)=N1` (stereo not given), for which the AC50 is 19.2 µM (active).

On to `N#Cc1c[nH]cc1-c1cccc2c1OC(F)(F)O2`, for which the AC50 is 77.2 µM (active).

Turning to `CCNC(=O)NC(=O)C(C#N)=NOC`, the AC50 was 50 µM (active).

As for `COP(=O)(OC)O/C(C)=C/C(=O)N(C)C`, the compound was classed as inactive.

On to `CCOc1nc(F)cc2nc(S(=O)(=O)Nc3c(Cl)cccc3Cl)nn12`, for which the result was inactive.

In the case of `CNC(=O)N(C)c1nnc(C(C)(C)C)s1`, the AC50 was 42.9 µM (active).

With `CC(C)N1C(=O)c2ccccc2NS1(=O)=O`, the result was inactive.

For the compound `Cc1ccc(N=CN(C)C=Nc2ccc(C)cc2C)c(C)c1`, the AC50 is 41.2 µM (active).

On to `CS(=O)(=O)c1cc(C(F)(F)F)ccc1C(=O)c1cnoc1C1CC1`, for which the AC50 was 78 µM (active).

For `C=C(C)CN(CC)c1c([N+](=O)[O-])cc(C(F)(F)F)cc1[N+](=O)[O-]`, the AC50 is 44.4 µM (active).

Turning to `COc1ccc(-c2ccccc2)cc1NNC(=O)OC(C)C`, the AC50 was 75.1 µM (active).

For the compound `CN=C=S`, the call was inactive.

For the compound `O=P(O)(O)CCCl`, the result was inactive.

Take `C=CCOC(=O)C(C)(C)OC(=O)c1cc(-n2c(=O)cc(C(F)(F)F)n(C)c2=O)ccc1Cl`: the outcome was inactive.

As to `CC(C)C1(C)N=C(c2ncccc2C(=O)O)NC1=O` (stereo not given), the compound was classed as inactive.

Consider `CC(C)=CC1C(C(=O)OCc2coc(Cc3ccccc3)c2)C1(C)C` (stereo not given), for which the AC50 was 60.8 µM (active).

With `COCC(C)N(C(=O)CCl)c1c(C)csc1C` (stereo not given), the AC50 was 50 µM (active).

Turning to `Cn1c(-c2ccccc2)cc(-c2ccccc2)[n+]1C`, the AC50 was 75 µM (active).

Turning to `CSC(=O)c1c(C(F)F)nc(C(F)(F)F)c(C(=O)SC)c1CC(C)C`, the AC50 is 17.1 µM (active).

For `Clc1cccc(C(Cl)(Cl)Cl)n1`, the call was inactive.

`COc1cc(OC)nc(NC(=O)NS(=O)(=O)c2ncccc2OCC(F)(F)F)n1`: the AC50 is 21 µM (active).

Take `COC(=O)NS(=O)(=O)c1ccc(N)cc1`: the call was inactive.

Consider `COC(=O)c1c(C(F)F)nc(C(F)(F)F)c(C2=NCCS2)c1CC(C)C`, for which the compound was classed as inactive.
